Screening results as filed in PubChem.
Most compounds without a hit are left out; they make up all but 17% or so of the library.
ATXN viability: reduces viability in counter-screen for ATXN expression inhibitors; S2 cells (HEK-293 line with an ATXN2-luciferase reporter) viability, CellTiter-Fluor protease fluorescence, 24 h; Potency, µM (doses to about 56.7 µM), hits mostly cytotoxic; actives 0.49% (n = 400,000); also: nearly all actives have a fitted effect of over 40% in size
HepG2 tox: HepG2 cytotoxicity, counter-screen for TGF-b inhibitors. HepG2 CAGA-GFP viability, ATP luminescence, 18 h. Potency, µM (series often up to 46.1 µM), most hits filed as cytotoxic. actives 0.76% (n = 410,000)
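CellTiter-Glo luminescence gave cytotoxicity after 18 hours at 37 degrees C. The cells were HepG2 CAGA-GFP in 1% FBS DMEM, stimulated with 500 pg/mL TGF-beta after compound addition. %Activity was normalised to no-cell wells (complete cell-killing) and DMSO (no toxicity), and curves were fitted and classified.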
ATXN2 expr inh: inhibitors of ATXN2 expression; HEK-293 ATXN2-luciferase reporter, luminescence, 24 h; actives 0.72% (n = 360,000); Potency, µM (doses to about 57 µM), hits mostly inhibitors; also: nearly all actives have a fitted effect of over 55% in size
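qHTS (up to 57 uM final) was run with 24 h compound exposure of reporter cells at 37 °C. Each well was multiplexed: SteadyGlo luminescence measured ATXN2-luciferase expression after a fluorogenic Gly-Phe-AFC viability readout (25 uM final).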
DT40 TDP1 no CPT: qHTS for Inhibitors of human tyrosyl-DNA phosphodiesterase 1 (TDP1): qHTS in cells in absence of CPT. DT40 Tdp1-/- hTDP1 cells, no CPT, ATP luminescence, 48 h. Potency, µM (doses to about 46.2 µM), most hits filed as inhibitors. AID 686978, 2013. actives 15% (n = 420,000); also: nearly all actives have a fitted effect of over 55% in size
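Compound effects on proliferation are scored in DT40 Tdp1-/-;hTDP1 cells in the absence of CPT. ATP levels (CellTiter-Glo luminescence) are recorded after a ≥48 hr, 37 °C incubation.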
TDP1 cell CPT: DT40-hTDP1 cell growth loss with CPT | actives 12% (n = 420,000) | Potency, µM (highest dose often 46.2 µM), usual class: inhibitors | chicken DT40 Tdp1-/-;hTDP1 cells + 20 nM CPT, ATP luminescence, 48 h; also: nearly all actives have a fitted effect of over 55% in size
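Chicken DT40 Tdp1-/- cells complemented with human TDP1, 400 cells/well, exposed to compounds plus 20 nM camptothecin for at least 48 h at 37 C; viability read as ATP content by CellTiter-Glo luminescence.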
TGFb inhibitor: inhibitors of TGF-b signaling. Potency, µM (highest dose often 46.1 µM), most hits filed as inhibitors. actives 1.2% (n = 410,000). HepG2 CAGA-GFP TGF-b/SMAD3 reporter, GFP fluorescence, 18 h; TGF-beta stimulated, 500 pg/mL final; also: nearly all actives have a fitted effect of over 65% in size
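HEPG2 CAGA-GFP cells (1000/well, DMEM with 1% FBS) were pre-incubated 2 h at 37 degrees C, given compound by pin tool, then stimulated with TGF-beta at 500 pg/mL final for 18 h before per-cell GFP fluorescence imaging.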
Of the large screens only hits and unclear results are named; the others gave an inactive call. Calls follow the shape of the dose curve; as a rule, active = well fitted curve in the direction sought with a large enough effect; inconclusive = small, poorly fitted or top-dose-only effect, or another doubt; inactive = no such curve, though single readings can be large; an effect the other way counts as inactive or inconclusive.

Cc1ccc(S(=O)(=O)C(CNC(=O)C(=O)NCc2ccccc2C)c2cccs2)cc1 (centres undefined)	DT40 TDP1 no CPT inconclusive, TDP1 cell CPT inconclusive
COC(=O)c1c(C(=O)OC)c(-c2ccc(Cl)c(Cl)c2)n2c1CCC2	DT40 TDP1 no CPT inconclusive, TDP1 cell CPT 20.6µM
CC(=O)Nc1csc2ccccc12	none (no result: ATXN2 expr inh)
CC(=O)N(Cc1cccnc1)c1nc2c(C)cc(C)cc2s1	DT40 TDP1 no CPT inconclusive, TDP1 cell CPT inconclusive (no result: ATXN viability, ATXN2 expr inh)
O=c1c2sc3ccccc3c2n(Cc2ccccc2)c(=O)n1Cc1ccccc1	none
Cc1ccc2c(c1)c1ccc3c(c1n2C)C(=O)C=CC3=O	ATXN viability 10µM, ATXN2 expr inh 10µM, DT40 TDP1 no CPT 0.58µM, TDP1 cell CPT 0.52µM, TGFb inhibitor inconclusive
O=C1Cc2ccccc2C1=C1C=c2ccccc2=C1	DT40 TDP1 no CPT inconclusive, TDP1 cell CPT inconclusive (no result: ATXN viability, ATXN2 expr inh)
O=C([C@@H]1C[C@@H](Sc2nc3ccccc3[nH]2)CN1CC1CCCCC1)N1CCOCC1	none (no result: HepG2 tox, ATXN2 expr inh, TGFb inhibitor)
O=C1C=Cc2ccccc2/C1=C/c1[nH]c(=O)[nH]c1O	DT40 TDP1 no CPT inconclusive (no result: ATXN2 expr inh)
Cc1cc(OCC(=O)Nc2ccc(N3CCN(C)CC3)cc2)ccc1Cl	TDP1 cell CPT inconclusive
Cc1cccc(NC(=O)/C(C#N)=C/c2ccccc2O)n1	none
Cc1ccc(C(=O)N2CCC(C(=O)c3ccc(Cl)cc3)CC2)cc1	ATXN viability inconclusive, DT40 TDP1 no CPT 12µM, TDP1 cell CPT inconclusive, TGFb inhibitor inconclusive
CC[N+]1(CC)CCC(=C(c2ccccc2)c2ccccc2)C1C (centres undefined)	DT40 TDP1 no CPT 3.3µM, TDP1 cell CPT 5.3µM (no result: HepG2 tox, TGFb inhibitor)
CCNC(=O)/C(C#N)=C/c1c(N2CCCCCC2)nc2c(C)cccn2c1=O	DT40 TDP1 no CPT 23µM, TDP1 cell CPT inconclusive
CC1CN(C(=O)/C=C/c2ccc([N+](=O)[O-])s2)CC(C)O1 (centres undefined)	HepG2 tox 10µM, DT40 TDP1 no CPT 14.6µM, TDP1 cell CPT inconclusive, TGFb inhibitor inconclusive
COc1cccc(CN(C)C(=O)c2cccc(S(=O)(=O)N3CCN(c4ccccc4)CC3)c2)c1OC	ATXN2 expr inh inconclusive, DT40 TDP1 no CPT 8.2µM, TDP1 cell CPT 18µM, TGFb inhibitor inconclusive
CC(=O)Nc1cccc(-c2ccnc3c2CC(C)(C(=O)NCc2ccc(F)c(F)c2)O3)c1 (centres undefined)	ATXN viability inconclusive, DT40 TDP1 no CPT 3.66µM, TDP1 cell CPT 3.66µM
O=C(COc1cccc(NC(=O)c2ccccc2)c1)c1ccc(F)cc1	TDP1 cell CPT inconclusive
CCCCn1c(N)c(N(CC(C)C)C(=O)c2cc(-c3ccc(F)cc3)nc3ccccc23)c(=O)[nH]c1=O	none
COc1ccc(-c2nc(CN3CCCCC3c3nccn3C)c(C)o2)c(C)c1C (centres undefined)	ATXN viability inconclusive, ATXN2 expr inh inconclusive, DT40 TDP1 no CPT inconclusive, TGFb inhibitor 20µM
O=c1c2cc3c(cc2n(Cc2ccccc2)c(=O)n1Cc1nc(-c2ccccc2)no1)OCO3	none
COc1cc2c(cc1OC)C(COc1ccccc1OC)N(C(=O)COc1ccc(Cl)cc1)CC2 (centres undefined)	DT40 TDP1 no CPT 23µM, TDP1 cell CPT 18µM
CCC(=O)c1ccc(OCC(=O)Nc2ccccc2N2CCCCC2)cc1	DT40 TDP1 no CPT 2.9µM, TDP1 cell CPT 2.6µM
COc1ccccc1CNC(=O)C(=O)NCC(c1cccnc1)N1CCN(c2ccc(F)cc2)CC1 (centres undefined)	DT40 TDP1 no CPT 13µM, TDP1 cell CPT 12µM, TGFb inhibitor inconclusive
CC(C)Cn1c(N2CCN(CC(=O)Nc3ccc(Cl)cc3)CC2)nc2ccccc21	DT40 TDP1 no CPT 21µM, TDP1 cell CPT inconclusive, TGFb inhibitor inconclusive
CCN1C(=O)N[C@@H](c2cccc(C(F)(F)F)c2)[C@@H](C(=O)OC)[C@H]1C	none
COc1cccc(CNC(=O)c2nnn(CC(=O)Nc3ccc(Br)cc3)c2N)c1	ATXN viability inconclusive, DT40 TDP1 no CPT 5.17µM, TDP1 cell CPT 10.3µM, TGFb inhibitor inconclusive (no result: ATXN2 expr inh)
Cc1cccc(OCC(=O)NCCCNC(=O)c2cnccn2)c1	none
CC(NC(=O)C(=O)NCCN1CCN(C(=O)c2ccc([N+](=O)[O-])cc2)CC1)c1ccccc1 (centres undefined)	none
O=C(NNC(=O)c1ccccc1OCc1ccccc1)c1ccccc1O	ATXN2 expr inh inconclusive, DT40 TDP1 no CPT 3.66µM, TDP1 cell CPT 5.8µM
O=C(N/N=C/c1ccc(-c2cccc(C(F)(F)F)c2)o1)c1ccccc1Br	ATXN viability inconclusive, DT40 TDP1 no CPT inconclusive, TGFb inhibitor 20µM
CCc1nnc(NC(=O)CCc2ccc(C)o2)s1	none
CC1Cc2ccccc2N1S(=O)(=O)c1cccc(C(=O)NC2CC2)c1 (centres undefined)	DT40 TDP1 no CPT 13µM, TDP1 cell CPT 18.4µM
COc1ccc(CN2CCOc3ccc(CN4CCC(O)(c5cccnc5)CC4)cc3C2)c(C)c1C	DT40 TDP1 no CPT 16µM, TDP1 cell CPT inconclusive (no result: HepG2 tox, ATXN2 expr inh, TGFb inhibitor)
O=C(O)C1CC(=O)N(c2ccc3c(c2)OCCO3)C1 (centres undefined)	DT40 TDP1 no CPT 13µM, TDP1 cell CPT 13µM
COc1ccc(C(C)=O)cc1CN1C(=O)C(C)ON=C1c1ccccn1 (centres undefined)	none
O=C(CNS(=O)(=O)c1ccccc1F)NNC(=O)c1ccc(Br)cc1	TDP1 cell CPT inconclusive
Cc1cc(-n2c(C)cc(C(=O)COc3ccc([N+](=O)[O-])cc3)c2C)no1	ATXN viability inconclusive, DT40 TDP1 no CPT inconclusive, TDP1 cell CPT inconclusive (no result: ATXN2 expr inh)
CS(=O)(=O)N(CC(=O)Nc1cccc([N+](=O)[O-])c1)c1ccccc1	TGFb inhibitor inconclusive (no result: ATXN2 expr inh)
Cc1c(C(=O)N2CC3CCC2C3)sc2ncnc(NCCc3c[nH]c4ccccc34)c12 (centres undefined)	ATXN viability inconclusive, DT40 TDP1 no CPT 23.1µM, TDP1 cell CPT inconclusive (no result: HepG2 tox, ATXN2 expr inh, TGFb inhibitor)
COc1cc(C(=O)NCC(=O)N/N=C/c2ccc(-c3ccc([N+](=O)[O-])cc3)o2)cc(OC)c1OC	ATXN viability inconclusive, DT40 TDP1 no CPT 21µM, TDP1 cell CPT inconclusive, TGFb inhibitor inconclusive
